From the supplement of paper PMC3334620
Whole data set: some 33,000 sequences, median “E-score (-0.5 to 0.5)” near -0.016, cut for the highest 2% near 0.3. The entries come from a sample that favours the highest values as a whole.

Molecular target: T1, Yer184c (UniProt P39961)
T1 sequence: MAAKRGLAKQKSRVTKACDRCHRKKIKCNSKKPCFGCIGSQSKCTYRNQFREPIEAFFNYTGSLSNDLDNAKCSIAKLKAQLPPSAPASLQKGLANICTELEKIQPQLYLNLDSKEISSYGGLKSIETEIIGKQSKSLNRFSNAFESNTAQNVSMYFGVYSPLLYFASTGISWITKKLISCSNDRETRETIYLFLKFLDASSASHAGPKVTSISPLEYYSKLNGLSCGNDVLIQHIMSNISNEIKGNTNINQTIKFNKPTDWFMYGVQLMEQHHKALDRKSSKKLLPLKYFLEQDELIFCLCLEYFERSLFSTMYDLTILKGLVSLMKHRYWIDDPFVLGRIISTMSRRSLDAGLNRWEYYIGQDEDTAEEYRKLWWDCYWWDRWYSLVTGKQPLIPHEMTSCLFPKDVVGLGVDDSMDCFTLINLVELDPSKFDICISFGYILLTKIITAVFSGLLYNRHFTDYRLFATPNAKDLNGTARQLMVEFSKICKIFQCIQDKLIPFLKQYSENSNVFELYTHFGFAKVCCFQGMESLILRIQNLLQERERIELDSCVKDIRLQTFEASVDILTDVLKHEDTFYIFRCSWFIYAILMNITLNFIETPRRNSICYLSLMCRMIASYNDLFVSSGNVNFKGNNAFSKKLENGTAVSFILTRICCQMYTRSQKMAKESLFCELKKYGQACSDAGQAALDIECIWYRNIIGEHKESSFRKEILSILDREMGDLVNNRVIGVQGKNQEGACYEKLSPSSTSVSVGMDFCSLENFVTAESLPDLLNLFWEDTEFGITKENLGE
Assay: PBM E-score (8-mer binding enrichment) (E-score (-0.5 to 0.5)); higher = stronger / more preferred TF binding
Settings: protein concentration: 100 nM; construct: GST-full length
Procedure, shortened: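 Full-length yeast transcription factors or their DNA-binding domains, GST-tagged and expressed with PURExpress, were applied at about 100-200 nM to universal all-10-mer Agilent arrays. These arrays had been made double-stranded by primer extension on fresh or once-stripped slides. Detection used fluorescent anti-GST, normalisation used masliner, and E-scores for ungapped eight-base words pooled with reverse complements came from the Universal PBM Analysis Suite.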

Sequence	PBM E-score
GCTGTTAC	-0.0967
CGTTCCGA	0.236
ATAGATAT	0.161
AAACGGAT	0.313
CGGTACCG	0.32
TCGGAACA	0.408
ACGGGATC	0.0948
CATCCGGC	0.358
CCCGGCAC	0.0863
GCGGATAA	0.224
GTACCGAA	0.227
CGGGAAGC	0.138
GGTTCGGA	0.281
CGGAGACC	0.0297
GGGAACAA	0.158
AGGGAAAT	-0.166
GTAGGTTA	-0.00416
AGTTCCAG	-0.101
CCGGTTGC	0.355
AACCGGCA	0.238
CCAGTCGG	-0.0574
CTCGGATC	0.241
ATTTAATA	0.313
CGGTCTCA	0.0469
ATTTCCCA	0.107

Sequence	PBM E-score
AAGTGATA	-0.118
TCGCACAA	-0.0958
CGGGAAGA	0.315
CGTCCCGA	0.0521
ACTAGGAA	-0.177
AATCCGGA	0.401
GTTAGACA	0.222
AAACTCCG	0.319
GGGAATAC	0.0278
ATTCTTTA	0.0489
CTGCATAA	0.11
CAGATCGA	-0.0498
CCGGACTA	0.273
CAATTCCG	0.315
TCGGTTCA	0.148
CCCTCCGG	0.1
GCACCGGA	0.33
AGTATATG	0.0296
GAGCCAAA	-0.115
GATCCGGA	0.395
AGTTGACA	0.0221
ATGCGGAA	0.271
CAATGCCG	0.22
GTTCCGGA	0.438
CCGGCTTA	0.33

Sequence	PBM E-score
CTGGAATC	-0.192
GGCTGAAC	0.0871
GATCCGCC	0.0797
CCCCGGCC	0.0277
ATACTCCG	0.321
ATCCGCGC	0.141
CGTTCCGC	0.262
ATTCCGCA	0.139
ACGAGCCG	0.22
CCGTCCAA	-0.024
GAGAGGGC	-0.293
CTTTACCC	0.00954
CGGCACCC	0.048
GCGGAAAC	0.0908
GCCGGGAA	0.331
CGGCCGAG	0.372
AGAGCTTA	0.0135
CTACCCAC	-0.304
CTTCGGTC	0.309
AAATACCT	-0.105
AGAGTGGC	-0.217
TATATCGA	0.161
ACATGCTG	-0.257
ATATCCTA	-0.0362
GATCAATA	0.164

Sequence	PBM E-score
CGGCCGAC	0.381
CGCTTTAC	-0.137
CCAACGTA	-0.105
TGCCGAAA	0.371
AACAAGAC	0.105
ACCTCCGG	0.357
CCATAACC	-0.184
ATACTCCA	-0.081
GGGAATCA	0.0818
TCAATGGA	-0.0551
ACCTCGGC	0.238
CCCGCCGA	0.193
AACTTTCA	0.122
GACTTTCA	-0.0149
CAATCCGA	0.184
ACTCGCCG	0.131
CTCCGAAG	0.303
ACCGCTCG	-0.135
CTACTGGA	-0.271
ATCGGAAG	0.211
AACAGCTG	0.0223
CGCCGGAA	0.368
ACGCCCGA	0.056
AACGCCTG	-0.104
AGCAGCAT	-0.206

Sequence	PBM E-score
ATTCGCCA	0.0246
ATCGGCCG	0.388
TCGCCAAA	-0.0461
ATGCCGTA	0.196
AAGGATAT	0.0287
ATCCGCGG	0.359
GGCATGAC	-0.199
AGAGAGAT	0.0462
CGTGCGTC	0.0693
AAGGTCGG	-0.018
CTCCGGGC	0.0789
ACCACAAG	-0.0787
ATTCGGCA	0.318
ATCTCGGG	0.219
GGGGTACA	-0.111
AAGCGCTA	0.0496
ACTCTTCT	-0.0645
AGACCCCG	0.08
GAGGCTGA	-0.172
ACCGCGGG	0.291
GCCGGATA	0.354
AGGGAACA	0.00359
AAAGAGCG	0.00323
ATCTTCAA	0.187
CAACGGAA	0.36

Sequence	PBM E-score
TATGTACA	-0.0329
TCTCGGAA	0.334
GCGAGAAA	-0.0014
CTCCGAAC	0.323
ACGCCGAC	0.198
ACCGGCCT	0.0901
CCCCGGAA	0.151
CTAAAGGC	-0.0965
CCCTAAAA	-0.238
AACAACGG	0.175
GGTCGGCA	0.112
TGGGCTAA	-0.147
TACGTCTA	-0.127
TCGCGGAA	0.137
ATGCTCTG	-0.178
CAAGCCCA	-0.326
ACAACCCG	0.0761
ACGCGGCA	0.096
CGGAGTGA	0.153
ACCGGACG	0.305
CTCGGCAC	0.31
GGACCGAC	0.12
AATTTCCA	0.145
AGGCCGAA	0.302
GTTCCGAA	0.369

Sequence	PBM E-score
ATTGTTTG	0.137
CGGCTTAA	0.393
CTGCCGTC	-0.066
CTATTAAA	0.21
ACTTCCGA	0.285
CTCGGCCA	0.204
CGGGCTTA	0.157
CCCGAAGA	0.105
CCGAACGC	0.274
AACGGTAC	0.187
ATATATCG	0.312
CGACAGTC	-0.182
ATATATCC	0.318
CCCGCGGG	0.3
ACGGCAGG	-0.117
AACCGGAT	0.366
AACCCGAA	0.14
CCACAAGC	-0.273
ATGCCAAT	-0.0596
ACCCTACA	-0.0427
CAATCTGC	-0.14
AGGCCTAA	0.0613
CCCGTTAA	-0.0453
GCTCGGTA	0.129
